Our source for the growth values is PubChem BioAssay (NCI).

This is part of a sample that, as a whole, favours compounds with a hit. Of some 83,000 tested, about 20% had one in any assay.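 Testing used 96-well plates and a 48-hour single-concentration exposure. Example: -40 means 40% of the starting cells died.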 The source made the active and inactive calls. Rule for the calls: active = growth percent below 10; inactive = the rest.

In one test the test system is NCI-H460 lung. In words: NCI-60 one-dose screen, 48 h (100 = growth as untreated, 0 = no growth, -100 = all killed). As to conditions: 10 µM unless noted.
Turning to `COC(/C=C/c1ccc([N+](=O)[O-])cc1)OC`, the growth is 112% (inactive). On to `O=C(CNC1C2CC3CC(C2)CC1C3)Sc1nnc2sc3ccccc3n12` (stereo not given), for which the growth was 97.9% (inactive). Regarding `C=CC[N+]1(CC)CCN=C1CCCCCCCCCCCCCCCCC` (stereo not given), the growth is -100% (active). As for `CN1CCN(Cc2ccc(NC(=O)c3[nH]ncc3Nc3ccnc4ccsc34)cc2)CC1`, the growth was 8.74% (active). The same measure, in the same setting: under `CN1/C(=C\C=C\C2=[N+](C)c3ccccc3C2(C)C)C(C)(C)c2ccccc21` stands 0.247% (active). Turning to `CS(=O)(=O)c1ccc(-c2cnc3ccc(-c4cccc(S(C)(=O)=O)c4)nn23)cc1`, the growth was 21.4% (inactive). As to `COc1ccc(C/C(C)=C(\c2ccc(OCCN3CCCCCC3)cc2)c2ccc(OC(=O)C3CCCCC3)cc2)cc1`, the growth was 38.1% (inactive).

Another test concerns HOP-92 NSCLC. Described as above. Conditions: 10 µM unless noted.
Turning to `CNC(=O)c1cc(Oc2ccc3nc(NC(=O)Nc4ccc(CN5CCOCC5)c(C(F)(F)F)c4)sc3c2)ccn1`, the growth is -7.77% (active). Take `Cc1cc(N/N=C/c2nc(-c3ccc(Cl)cc3)oc2C)c2cc(Br)ccc2n1`: the growth was 69.6% (inactive). On to `COc1cc(-c2cc(-c3nc4ccc(Cl)cc4[nH]3)[nH]n2)cc(OC)c1OC`, for which the growth was 67.2% (inactive).

`COc1ccc(-c2cc(-c3cccnc3)nc3sc4c(=O)n(-c5ccc(C)cc5)cnc4c23)cc1OC`: the growth was 63.6% (inactive). Still for that read-out and setting: under `CN(C)c1ccc(/C=C\C2=[N+](C)c3ccccc3C2(C)C)cc1` stands -15.6% (active); under `COc1ccc(-c2cc(-c3cccnc3)nc3sc4c(=O)n(-c5ccc(C)cc5)nnc4c23)cc1OC`, 74.4% (inactive). On the same count and under the same terms, under `COc1ccc(C/C(C)=C(\c2ccc(Cl)cc2)c2ccc(OCCN3CCCCCC3)cc2)cc1` stands 71.2% (inactive). Still for that read-out and setting: under `O=C1C=CC(=O)N1c1ccc(Cc2ccc(N3C(=O)C=CC3=O)cc2)cc1` stands 90% (inactive). As for `CN1CCN(Cc2ccc(NC(=O)c3[nH]ncc3Nc3ncnc4[nH]ccc34)cc2)CC1`, the growth was -7.91% (active).

As for `O=C(Nc1ccc(Oc2ccc(F)cc2)c(Cl)c1)c1cccnc1`, the growth was 91.9% (inactive).

Take `OC(c1cccc(C(F)(F)F)c1)c1cnccc1NC1CCCCCC1` (stereo not given): the growth was 5.31% (active).

Consider `NS(=O)(=O)c1ccc(Nc2nc3n[nH]c(Nc4ccccc4)c3c(=O)[nH]2)cc1`, for which the growth is 102% (inactive). As for `O=C1/C(=C/c2ccccc2)CN(CCC(=O)N2C/C(=C\c3ccccc3)C(=O)/C(=C/c3ccccc3)C2)C/C1=C\c1ccccc1`, the growth was 63.1% (inactive). For the molecule `CN1CCN(Cc2ccc(NC(=O)c3[nH]ncc3Nc3ncnc4c3CCC4)cc2)CC1`, the growth was -33% (active). For `O=C1C(=O)N(CCCCn2cc(CO)nn2)c2ccccc21`, the growth is 106% (inactive). For `Cc1cc(Nc2nc(N3CCN(C)CC3)nc3ccccc23)n[nH]1`, the growth was 59.8% (inactive). `CC(=O)C1=C(O)C=C2Oc3c(C(=O)/C=C/c4cc(Cl)cc(Cl)c4)c(O)c(C)c(O)c3[C@]2(C)C1=O`: the growth was -22% (active).

Take `O=C(Nc1ccc(CN2CCOCC2)cc1)c1[nH]ncc1Nc1ncnc2sccc12`: the growth is 22.9% (inactive). Regarding `COc1cc(-c2c3sc(=O)[nH]c3nc3c2c(=O)[nH]n3C(C)C)cc2c1OCO2`, the growth is 114% (inactive). Turning to `O=C1/C(=C/c2ccc(Cl)c(Cl)c2)CN(C(=O)CCN2CCC(=NO)CC2)C/C1=C\c1ccc(Cl)c(Cl)c1`, the growth is -53.2% (active). In the case of `CCN(CC)CCCC(C)Nc1ccnc2c(OC)cccc12` (stereo not given), the growth was 130% (inactive). For the molecule `COc1ccc(-c2cn3c(-c4ccc(OC)cc4)cnc3c(Oc3ccc4c(C)cc(=O)oc4c3)n2)cc1`, the growth is -13.6% (active). As to `CN1CCN(Cc2ccc(NC(=O)c3[nH]ncc3Nc3ncnc4sccc34)cc2)CC1`, the growth is -13.3% (active).

Regarding `O=C([C@@H](COCc1ccccc1)N1C(=O)[C@@H](N2C(=O)OC[C@@H]2c2ccccc2)[C@H]1/C=C/c1ccccc1)N1CCC(CCN2CCCCC2)CC1`, the growth was 76.1% (inactive). For the molecule `OCCNCCNc1c2ccccc2nc2ccccc12`, the growth was 81.1% (inactive). The same measure, in the same setting: under `CC[C@H](Nc1ncnc(N)c1C(N)=O)c1nc2cccc(NCc3ccc(C(=O)NO)cc3)c2c(=O)n1-c1ccccc1` stands 21.5% (inactive); under `CCCCCCCCCc1cc(CN2CCCCC2)c(O)c(CN2CCCCC2)c1`, 12.7% (inactive). On to `CN1CCN(Cc2ccc(NC(=O)c3cncc(C#Cc4cnc(N)c5cccnc45)c3)cc2C(F)(F)F)CC1`, for which the growth was -26.2% (active). `C=C1CC2(OC1=O)C(=O)N(CCCCCCCCCCCCN1C(=O)C3(CC(=C)C(=O)O3)c3ccccc31)c1ccccc12` (stereo not given): the growth was 42.2% (inactive).

On to `Cn1c2ccccc2c2c3c(c4c5ccccc5[nH]c4c21)C(=O)N(N)C3=O`, for which the growth is 80% (inactive). Turning to `Cn1c2ccccc2c2c3c(c4c5ccccc5n(CCCCCC#N)c4c21)C(=O)N(O)C3=O`, the growth was -11.2% (active).

As to `COC(/C=C/c1ccc([N+](=O)[O-])cc1)OC`, the growth is 85% (inactive). Same read-out and setting: under `O=C(CNC1C2CC3CC(C2)CC1C3)Sc1nnc2sc3ccccc3n12` (stereo not given) stands 46.2% (inactive). `C=CC[N+]1(CC)CCN=C1CCCCCCCCCCCCCCCCC` (stereo not given): the growth is -57.6% (active). In the case of `CN1CCN(Cc2ccc(NC(=O)c3[nH]ncc3Nc3ccnc4ccsc34)cc2)CC1`, the growth is 76.2% (inactive). In the case of `CN1/C(=C\C=C\C2=[N+](C)c3ccccc3C2(C)C)C(C)(C)c2ccccc21`, the growth was -18.1% (active). Same read-out and setting: for `CS(=O)(=O)c1ccc(-c2cnc3ccc(-c4cccc(S(C)(=O)=O)c4)nn23)cc1` the value was 16% (inactive); for `COc1ccc(C/C(C)=C(\c2ccc(OCCN3CCCCCC3)cc2)c2ccc(OC(=O)C3CCCCC3)cc2)cc1`, 19.6% (inactive).
